SKKanGAS inh – SKKanGAS growth inhibition | inhibition, % at 7.5 µM | hit rate 1.3% among 300,000 | S. pyogenes SKKanGAS, kanamycin growth, BacTiter-Glo, 6 h | AID 1662;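 active means mean replicate score, as percent of positive control median, at least 50; inconclusive means mean below 50 but one replicate at or above 50; inactive means mean and every replicate below 50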;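 further: strain carries kanamycin resistance gene driven by streptokinase promoter and grows in 40 µg/ml kanamycin; loss of luminescence reflects streptokinase promoter inhibition or plain growth inhibition; 0% = median of DMSO wells and 100% = positive control at its reference dose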
PfHsp90 yeast 2 – inhibits growth of yeast expressing Plasmodium falciparum Hsp90; S. cerevisiae expressing PfHsp90, BacTiter-Glo ATP, 48 h; yeast lacking PDR1 and PDR3 efflux regulators; inhibition, % at 9.4 µM; hit rate 0.32% among 310,000; AID 504621;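 active means every replicate shows inhibition above about 80%, whatever the replicate mean, limit read from the data; inconclusive means mean inhibition reaches the set limit but some replicate falls short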;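 further: 0% = DMSO neutral controls and 100% = 20 µM radicicol positive controls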
tim23-1 inh – tim23-1 yeast growth inhibition; S. cerevisiae tim23-1 growth, BacTiter-Glo luminescence, 24 h; inhibition, % at 20 µM; hit rate 1.3% among 330,000; AID 463212;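 active means growth inhibition of the mutant yeast at or above 50%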;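 further: temperature-sensitive mutant grown at 25 °C; plate controls were DMSO-treated mutant yeast for no effect and medium wells lacking yeast for full effect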
TIM10 inh – TIM10 yeast growth inhibition. hit rate 1.4% among 330,000. S. cerevisiae TIM10 strain growth, BacTiter-Glo luminescence, 24 h. inhibition, % at 10 µM;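 active means inhibition of 40% or more at the single tested concentration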;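 further: wild-type TIM10 isogenic control strain grown at permissive 25 °C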
tim10-1 inh – growth inhibitors of tim10-1 mutant yeast; S. cerevisiae tim10-1 ts strain growth, BacTiter-Glo, 24 h; inhibition, % at 20 µM; hit rate 2.2% among 330,000; AID 463190;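 active means inhibition of at least 40%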;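 further: mutant grown at 25 °C; 0% = DMSO wells with yeast and 100% = wells holding no yeast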
tim10-1 conf – confirmation of tim10-1 mutant yeast growth inhibitors; shares compounds with tim10-1 inh; S. cerevisiae tim10-1 ts strain growth, BacTiter-Glo, 24 h; inhibition, % at 20 µM; hit rate 56% among 7,400;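 active means inhibition of yeast growth at or above a set limit in either of two repeat tests at 20 µM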;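 further: tim10-1 mutant grown at permissive 25 °C to find synthetic lethal compounds; 0% = DMSO yeast wells and 100% = medium wells without yeast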
tim10 confirm – confirmation of TIM10 yeast growth inhibitors; S. cerevisiae tim10 strain growth, BacTiter-Glo luminescence, 24 h; shares compounds with TIM10 inh; hit rate 63% among 4,600; AID 463215; inhibition, % at 10 µM;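 active means inhibition of yeast growth at or above a set limit in either of two replicates at 10 µM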;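 further: this counterscreen used the strain with wild-type TIM10; 0% = yeast with DMSO and 100% = medium wells lacking yeast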
tim23-1 confirm – tim23-1 yeast growth inhibition, confirmed; shares compounds with tim23-1 inh; S. cerevisiae tim23-1 growth, BacTiter-Glo luminescence, 24 h; inhibition, % at 20 µM; hit rate 83% among 4,400; AID 463218;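 active means inhibition above about 39% in either of two replicate wells at 20 µM, limit read from the data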;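 further: temperature-sensitive tim23-1 mutant grown at 25 °C; 0% = DMSO wells with yeast and 100% = medium wells without yeast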
Numbers without * were called inactive; ? = inconclusive; nt = no result shown. This is a sample that favours compounds with a hit; in the whole collection about 4.4% have one here.

SMILES | SKKanGAS inh | PfHsp90 yeast 2 | tim23-1 inh | TIM10 inh | tim10-1 inh | tim10-1 conf | tim10 confirm | tim23-1 confirm
CC1CC(C)CN(C(=O)/C(=C\c2ccccc2)c2ccccc2)C1 (stereo not drawn) | 4.5 | -4.4 | 31.8 | 29.1 | 25.6 | nt | nt | nt
COC(=O)c1sc(NC(=O)CN2CCN(c3cccc(Cl)c3)CC2)c(C(=O)OC)c1C | nt | -8.7 | nt | nt | nt | nt | nt | nt
Cn1c(O)c(C2=c3ccccc3=NC2=O)[nH]c1=S | -23.8 | -10.7 | -3.7 | 2.2 | 8.9 | nt | nt | nt
O=C(CSc1nnc(NC2CC2)s1)NN1C(=O)NC2(CCCCC2)C1=O | nt | -1.0 | 5.0 | -3.1 | 4.0 | nt | nt | nt
CCC(/C=C1\Sc2ccc(OC)cc2N1CCO)=C\c1sc2ccc(OC)cc2[n+]1CCO | nt | 48.8 | 64.2* | 48.9* | 62.4* | 49.4* | -23.8 | 53.3*
Cc1cc(C)cc(NC(=S)Nc2ccc(Cl)c(Cl)c2)c1 | 70.2* | 11.0 | 79.5* | 43.0* | 61.5* | 55.8* | 37.4* | 74.8*
Cc1cc(C)n(CC(=O)N2N=C(C(F)F)CC2(O)C(F)F)n1 (stereo not drawn) | -4.9 | -5.1 | 7.9 | -5.1 | 5.4 | nt | nt | nt
Oc1ccc(Br)cc1-c1cc(-c2ccco2)[nH]n1 | 10.3 | -14.7 | 68.3* | 43.5* | 47.5* | 32.2* | 33.6* | 51.5*
CC(=O)C[C@H](O)CC(=O)[C@@H]1OC(=O)CCCCCCc2ccccc21 | nt | 3.5 | 17.7 | 3.5 | 10.1 | nt | nt | nt
COc1cc(CN2CCNC(=O)C2CC(=O)NC2CCC2)cc(OC)c1 (stereo not drawn) | -4.6 | 1.3 | 20.7 | -5.0 | 14.4 | nt | nt | nt
CC(C)NS(=O)(=O)c1ccc(OCC(=O)N2CCN(c3ccccc3)CC2)cc1 | -6.9 | 11.6 | -9.7 | 11.2 | 15.5 | nt | nt | nt
CNC(C)C#Cc1ccc2c(=O)c3cc(C)c(C)cc3oc2c1 (stereo not drawn) | 13.3 | -12.1 | 51.3* | 15.9 | 41.5* | 37.6* | nt | 58.8*
COCC1CCN(C(=O)C2CCC(=O)N(C3CCCCCC3)C2)CC1 (stereo not drawn) | 1.2 | -0.5 | -8.2 | -3.0 | -19.9 | nt | nt | nt
CSc1ccc(/C=C/C(=O)OCC(=O)N2CCN(S(=O)(=O)c3ccc(C)cc3C)CC2)cc1 | nt | 3.4 | 21.8 | 6.1 | 14.1 | nt | nt | nt
CC1=NN(C(N)=S)C(=O)C1N=Nc1cccc(Cl)c1C (stereo not drawn) | 15.4 | -88.5 | 56.6* | 35.8 | 42.9* | 43.5* | nt | 62.0*
O=[N+]([O-])c1cc(CN2CCCC2)c2cccnc2c1O | nt | -21.5 | nt | nt | nt | nt | nt | nt
COc1ccc(-c2[nH]c(-c3ccc(C(=O)O)cc3)nc2-c2ccccc2)cc1 | 10.2 | 10.2 | 6.7 | 10.1 | -8.6 | nt | nt | nt
N/C(=N\OC(=O)CCC1CCCCC1)c1cccc([N+](=O)[O-])c1 | 5.6 | 5.2 | 53.8* | 61.6* | 78.9* | 79.3* | 48.5* | 77.2*
O=C1C(C2=C(O)c3ccccc3C2=O)=Nc2ccccc21 | 11.6 | -1.1 | 61.5* | 56.3* | 50.6* | 19.1 | 54.2* | 73.0*
Cc1cccc(/C(N)=N/OC(=O)c2ccc(Br)o2)c1 | 2.2 | -12.9 | 66.6* | 69.5* | 43.2* | 47.4* | 62.6* | 56.8*
CC(=O)Nc1ccc(S(=O)(=O)NCC(=O)Nc2ccc3c(c2)OCO3)cc1 | nt | nt | -2.7 | -6.8 | -14.0 | nt | nt | nt
O/N=C/c1cc(Br)ccc1OCc1ccc(F)cc1 | 14.9 | -27.9 | 59.5* | 33.2 | 41.2* | 34.2* | nt | 31.4*
C(=N/Nc1nc(-c2ccccc2)cc(-c2ccccc2)n1)/c1cccnc1 | 7.4 | 19.1 | 34.4 | 18.2 | 24.9 | nt | nt | nt
N#C/C(=C\c1cccc(NC(=O)c2ccccc2Cl)c1)C(=O)NCCc1ccccc1 | -1.5 | -121.3 | 60.0* | 57.0* | 66.1* | 61.3* | 3.8 | 57.0*
CCCCNc1c(-c2ccc(SC(C)CC)cc2)nc2ccccn12 (stereo not drawn) | 77.8* | 40.9 | 58.7* | 45.0* | 47.9* | 54.8* | 34.5* | 63.3*
SMILES | SKKanGAS inh | PfHsp90 yeast 2 | tim23-1 inh | TIM10 inh | tim10-1 inh | tim10-1 conf | tim10 confirm | tim23-1 confirm
O=[N+]([O-])c1c(C(Cl)Cl)nn(-c2ccc(Cl)cc2)c1N1CCCCC1 | 16.2 | -15.2 | 64.4* | 55.8* | 44.4* | 62.1* | 41.0* | 67.3*
Cc1cc(OC(=O)c2cc(F)c(F)cc2Cl)nc(C)n1 | 0.0 | -7.6 | -9.8 | -13.9 | 7.0 | nt | nt | nt
O=C(c1ccco1)N1CCN(c2ccc(F)cc2)CC1 | -3.8 | 1.4 | 8.4 | 3.5 | -9.5 | nt | nt | nt
COc1ccc(C(=O)Nc2ccc3oc(-c4cccc(Cl)c4)cc(=O)c3c2O)cc1 | 0.8 | -6.3 | 26.9 | 7.0 | 6.5 | nt | nt | nt
Cc1nnc(N2CCCCC2)c2ccccc12 | 0.7 | 17.5 | -0.9 | 1.3 | 0.0 | nt | nt | nt
CC(=O)NC1Sc2ccccc2N=C1c1ccccc1 (stereo not drawn) | -9.2 | -25.6 | 73.1* | 42.0* | 42.8* | 53.6* | 56.5* | 79.0*
N#Cc1cccc(NC(=O)CSc2nnc(C3CC3)n2C2CC2)c1 | nt | 14.2 | -5.0 | -4.0 | -6.8 | nt | nt | nt
O=c1cc(C(Cl)(Cl)Cl)oc2c1ccc1ccccc12 | 9.2 | 58.1 | 51.7* | 29.8 | 44.1* | 25.2 | nt | 49.3*
COc1ccc(/C=C\C(=O)c2c(O)ccc3c(C)cc(=O)oc23)cc1OC | -6.2 | -18.4 | 54.3* | 46.6* | 53.3* | 50.3* | 50.5* | 52.2*
CCN(CC)c1nc(C(N)=O)cc(-c2ccccc2)n1 | -5.3 | -7.4 | 66.9* | 48.4* | 63.1* | 61.1* | 14.8 | 73.8*
Cc1oc(-c2nc3ccccc3n2C)cc1C(=O)c1ccccc1 | 16.3 | 43.4 | 55.8* | 53.2* | 47.8* | 32.7* | -28.6 | 72.7*
CCc1ccccc1NC(=O)CN1CCN(CC(=O)NCc2ccc(Cl)cc2)CC1 | nt | nt | 9.0 | 2.2 | -7.0 | nt | nt | nt
Oc1ccccc1-c1cc(-c2cccc(F)c2)n[nH]1 | 1.7 | 5.9 | 63.8* | 22.7 | 40.7* | 18.9 | nt | 52.0*
Clc1ccc(OCc2nc(-c3ccccn3)no2)c(Br)c1 | 3.5 | 9.6 | 44.3 | -17.1 | 13.4 | nt | nt | nt
COc1ccc(-c2cn3c(C)c(C(=O)N4CCN(c5ccccc5F)CC4)sc3n2)cc1 | 37.5 | 9.8 | 55.9* | 36.3 | 55.5* | 54.5* | nt | 66.8*
Cc1cc(O)c(C(C)C)cc1NC(=O)Nc1ccc([N+](=O)[O-])cc1 | nt | -0.2 | nt | nt | nt | nt | nt | nt
CC1CCN(C(=O)c2ccc([N+](=O)[O-])o2)CC1 | 0.0 | -7.9 | 55.5* | 6.1 | 41.2* | 40.2* | nt | 57.7*
Oc1ccc2ccccc2c1C=NC1CCCCC1 | -3.4 | 26.0 | 54.8* | 17.8 | 41.1* | 14.1 | nt | 53.5*
CC(C)N(C(=O)[C@H]1C[C@H](CC(=O)NCCc2ccccn2)C(=O)N2CCc3c([nH]c4cc(CCC(=O)N(C)C)ccc34)[C@]12C)C(C)C | nt | 14.0 | 32.3 | 1.5 | 7.9 | nt | nt | nt
CC(=O)Nc1cccc(C(=O)N2CCN(S(=O)(=O)c3ccc(C4CCCCC4)cc3)CC2)c1 | nt | 5.8 | nt | nt | nt | nt | nt | nt
